Among all 340,000 compounds or so, about 2,500 (0.74%) were called active.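 Rule for the calls: active = inhibition above about 55% (limit read from the data); inactive = the rest.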 What follows is part of a selection rich in actives, with near analogues and random picks from the rest.
Experiment: blockers of Gli reporter signaling – luciferase luminescence, Sufu-KO-LIGHT cells, uHTS, primary screen (AID 588413);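 note: 0% = DMSO-treated cells and 100% = wells with medium but no cells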
Conditions: Sufu-KO-LIGHT fibroblasts, at 5 µM, stronger effect = higher value
For Clc1ccc(C[n+]2cc(-c3ccccc3)n3c2CCC3)cc1, the inhibition was 49.7% (inactive). In the case of CCN(CC(=O)Nc1c(F)cccc1F)C(=O)c1ccc(Sc2nncn2C)c([N+](=O)[O-])c1, the inhibition is reported as 31.3% (inactive). For Clc1cc(-c2ccc(/C=N/n3cnnc3)o2)ccc1Br, the inhibition was 3.67% (inactive). In the case of Cc1cc(C)c(C=NNc2nc3c([nH]2)c(=O)n(C)c(=O)n3C)c(C)c1, the inhibition is reported as 1.9% (inactive). With CC(=O)Nc1cccc(OCC(=O)/C=C2\N(C)c3ccccc3C2(C)C)c1 the inhibition was 56.5% (active). In the case of COc1ccc(Cn2c(=O)cc(C)[nH]c2=S)cc1, the inhibition is reported as 8.5% (inactive). In the case of Cc1ccc(-c2nc3c(cnn3-c3ccccc3)c(=O)o2)cc1, the inhibition is reported as 56.1% (active). For O=C(CN(C(=O)c1csnn1)c1cccc(Cl)c1)NC1CCCC1, the inhibition was -16.6% (inactive). For Cc1ccc2c(=O)cc(C(=O)NCCc3ccc(S(N)(=O)=O)cc3)oc2c1C, the inhibition was -18.4% (inactive). In the case of Cc1[nH]nc(-c2ccc(OCc3cnn(-c4ccccc4)c3)cc2O)c1Oc1ccc(Cl)cc1, the inhibition is reported as 4.97% (inactive). With O=C(CN(CC1CCCO1)C(=O)CNS(=O)(=O)c1ccc(F)cc1)NCc1ccco1 (centres undefined) the inhibition was 0.03% (inactive). In the case of CCCn1cc(S(=O)(=O)c2ccc(C)cc2)c(=O)c2cc(OCC)ccc21, the inhibition is reported as 32.4% (inactive). In the case of O=C(C(c1ccccc1)c1ccccc1)N1CCN(CC(O)COc2ccccc2)CC1 (centres undefined), the inhibition is reported as 3.62% (inactive). With O=C1C(Cl)=C(N2CCOCC2)C(=O)N1c1ccccc1 the inhibition was 0.4% (inactive). In the case of CC1=Nn2c(nnc2-c2ccccc2)SC1, the inhibition is reported as 5.28% (inactive). For CCCCC(=O)Nc1ccc(C(=O)Nc2cc(C(F)(F)F)ccc2Cl)cc1, the inhibition was 5.23% (inactive). In the case of O=C(NN=Cc1ccc([N+](=O)[O-])cc1)C1CC1, the inhibition is reported as -2.46% (inactive). In the case of Cc1ccc(COc2ccc(C(=O)NN)cc2)cc1, the inhibition is reported as -19.9% (inactive). For COc1cccc(-n2cc(C(=O)O)c3ccccc3c2=O)c1, the inhibition was 59.2% (active). For O=c1c2ccccc2nc2n1C(CSCc1ccccc1)CS2 (centres undefined), the inhibition was 41.5% (inactive). With O=C(NCC(=O)N1CCCCCCC1)c1ccccc1Cl the inhibition was -20.5% (inactive). With CCOC(=O)CN(C(=O)COc1nc(-c2ccccc2)cc(C)c1C#N)c1ccc(F)cc1 the inhibition was 5.59% (inactive). In the case of CC(=O)c1ccc(NC(=O)Cn2c(=O)oc3ccccc32)cc1, the inhibition is reported as 11.6% (inactive). In the case of CSc1ncccc1C(=O)NCc1ccccc1Cl, the inhibition is reported as -8.35% (inactive). In the case of O=C(CN1CCCCC1)NC(=O)Nc1ccccc1F, the inhibition is reported as -7.73% (inactive). With Cc1nc2nc[nH]n2c(=O)c1C/C=C/c1ccccc1 the inhibition was 26.2% (inactive). With COc1ccc(OC)c(Cc2cnc3nc(N)nc(N)c3c2C)c1 the inhibition was 63.1% (active). In the case of CN1CCN(CCC(=O)N/N=C/C=C2\N(C)c3ccccc3C2(C)C)CC1, the inhibition is reported as 29.6% (inactive). In the case of Oc1ccc(/C=N/Nc2ccc(C(F)(F)F)cn2)cc1O, the inhibition is reported as 75.1% (active). In the case of Oc1ccc2ccccc2c1N=Nc1nccs1, the inhibition is reported as 75.4% (active). In the case of COC(=O)CC(CC(=O)OC)n1cccc1, the inhibition is reported as 6.12% (inactive). For Cc1ccc(-n2c(SCC(=O)N/N=C/C=C/c3ccccc3[N+](=O)[O-])nc3ccccc3c2=O)cc1, the inhibition was 14.2% (inactive). In the case of COc1ccc(-c2cn3ccc(C)cc3n2)cc1, the inhibition is reported as -72% (inactive). With CCCCNc1nc2c(c(=O)n(C)c(=O)n2C)n1Cc1cccc(OC)c1 the inhibition was 73.1% (active). For COc1ccc(C(=O)Nc2ccnn2C2CCN(Cc3ccncc3)CC2)cc1, the inhibition was -4.23% (inactive). With COc1cccc(/C=N/Nc2ccc(S(=O)(=O)Nc3ccccc3C(=O)O)cc2[N+](=O)[O-])c1O the inhibition was 6.14% (inactive). For CC1CCCN(C(=O)Cn2c(=O)oc3ccccc32)C1 (centres undefined), the inhibition was 1.13% (inactive). In the case of CCOc1ccc(NC(=O)N(CC(C)C)CC(C)C)cc1, the inhibition is reported as -3.25% (inactive). For Cc1ccc2c(c1)N(CC(=O)NCCc1ccc(Cl)cc1)C(=O)c1cccnc1O2, the inhibition was -9.76% (inactive). In the case of Cc1cc(C(=O)N/N=C/c2ccccn2)c2ccccc2n1, the inhibition is reported as 1.36% (inactive). For N=c1c2c3c(sc2nc2n1CCCCC2)CCCC3, the inhibition was -5.48% (inactive). With Cc1ccccc1NC(=O)Cn1cc(C(=O)C2CC2)c2ccccc21 the inhibition was -3.91% (inactive). With CCn1c(NCCc2ccc(OC)c(OC)c2)nc2c1c(=O)n(C)c(=O)n2C the inhibition was 11.3% (inactive). In the case of CCC1=[N+]([O-])C(C)(/C(C)=N\O)N(O)C1(C)C (centres undefined), the inhibition is reported as 17.9% (inactive). With CCOc1ccc(NC(=O)c2ccc(NC(=O)CN3C(=O)C(=O)N(CC(C)C)C3=O)cc2)cc1 the inhibition was -34.9% (inactive). With COc1ccc(C2=NS(=O)(=O)N(C)C(C(=O)N3CCCCC3)=C2)cc1 the inhibition was 14.7% (inactive). For CCN(CC)C(CNC(=O)CSc1nnnn1-c1cccc(F)c1)c1ccco1 (centres undefined), the inhibition was 10% (inactive). For CCOC(=O)N(Cc1ccccc1)C1CC1, the inhibition was 0.91% (inactive). With CC1(C)Cc2c(cnn2-c2cccc(F)c2)C(NC(=O)c2cc[n+]([O-])cc2)C1 (centres undefined) the inhibition was -1.99% (inactive). For O=C(Cn1nnc(-c2ccccc2)n1)NC(=O)NC1CCCC1, the inhibition was 0.46% (inactive). For CCC(=O)N1CCc2cc(Br)c(S(=O)(=O)NCCN3CCCCC3CC)cc21 (centres undefined), the inhibition was -20.7% (inactive). With O=C(O)c1ccc(N/N=C/c2ccc3ncccc3c2)cc1 the inhibition was 67% (active). For COc1ccc(N(CC(=O)Nc2ccc(F)c(F)c2)S(=O)(=O)c2c(C)[nH]c(=O)[nH]c2=O)cc1, the inhibition was -1.05% (inactive). For COc1cccc(/C=N/Nc2ncc(C(F)(F)F)cc2Cl)c1O, the inhibition was 59.1% (active). For COc1ccc(CCNC(=O)CSc2nc3[nH]ncc3c(=O)n2-c2cccc(C(F)(F)F)c2)cc1OC, the inhibition was 0.76% (inactive). For O=C(NC1CCc2ccccc21)C12CN(Cc3ccccc3)CC1C(c1cccc([N+](=O)[O-])c1)=NO2 (centres undefined), the inhibition was 6.88% (inactive). For Cn1c(=O)c2c(nc(OCc3cccnc3)n2Cc2ccccc2)n(C)c1=O, the inhibition was 8.04% (inactive). In the case of CCCC1=Nc2cc(C(=O)NCc3ccco3)ccc2Sc2ccccc21, the inhibition is reported as 65.9% (active). With O=C1/C(=C/c2ccc(F)cc2)SC(=S)N1CCCC(=O)N1CCCCC1CCO (centres undefined) the inhibition was -14.7% (inactive). With O=C1[C@@H](c2ccccc2)[C@@H](c2ccccc2)N1c1cccnc1 the inhibition was 7.59% (inactive). For COc1ccc(C(=O)N2CCCC(C(=O)c3ccccc3OC)C2)cc1OC (centres undefined), the inhibition was -11.7% (inactive). With OCC1(Cc2ccccc2C(F)(F)F)CCN(Cc2cccc3cnccc23)CC1 the inhibition was 25.5% (inactive). For COc1ccc(S(=O)(=O)Nc2ccccc2C(=O)N2CCCC2)cc1C, the inhibition was -10.7% (inactive). In the case of C/C=C/c1ccc(OCC(=O)OCC(=O)Nc2c(C)nn(-c3ccccc3)c2C)c(OC)c1, the inhibition is reported as -14.7% (inactive). In the case of NC(=O)C1CCN(C(=O)c2cc(S(=O)(=O)N3CCN(c4ccccc4)CC3)ccc2Cl)CC1, the inhibition is reported as 3.01% (inactive). For Cn1c(=O)c2c(nc(NCCNC(=O)c3ccco3)n2Cc2ccccc2F)n(C)c1=O, the inhibition was -26.1% (inactive). For CCCN(C(=O)CSc1nnnn1C)c1c(N)n(Cc2ccccc2)c(=O)[nH]c1=O, the inhibition was -4.32% (inactive). For COC(=O)c1ccc(NCc2cc(O)ccc2O)cc1, the inhibition was 3.08% (inactive). With CCOC(=O)[C@H]1[C@H]2COc3ccc(Cl)cc3[C@@H]2N2C(=O)c3cc(C)ccc3NC(=O)[C@@]12C the inhibition was 1.26% (inactive). In the case of O=C(NNS(=O)(=O)Cc1ccccc1)c1ccc([N+](=O)[O-])cc1, the inhibition is reported as -11.2% (inactive). With O=C(N/C(=C\c1ccc([N+](=O)[O-])cc1)C(=O)N1CCOCC1)c1cccc(Br)c1 the inhibition was 14.4% (inactive). For CCCCOc1ccc(NC(=O)CSCC(=O)OCC)cc1, the inhibition was 0.02% (inactive). For C[C@@H]1CN([C@@H](C)CO)C(=O)c2cc(NC(=O)C3CC3)ccc2O[C@H]1CN(C)C, the inhibition was -16% (inactive). With NC1=NC(=O)C(Cc2cccc(Cl)c2Cl)S1 (centres undefined) the inhibition was -27.7% (inactive). For COc1ccccc1N(CC(=O)Nc1ccccc1C(=O)N1CCCC1)S(C)(=O)=O, the inhibition was -5.37% (inactive). For Cc1ccc(S(=O)(=O)N2C[C@@H]3CCCC[C@@H]3[C@@H](C)[C@H]2c2cn(Cc3ccccc3)c3ccc(F)cc23)cc1, the inhibition was 72.8% (active). In the case of C=CCn1c(C)cc(C2=NNC(=NCC)SC2)c1C, the inhibition is reported as 93% (active). For COc1cc(C(F)(F)F)c(C(=O)N(C)c2ccc(Cl)cc2)cn1, the inhibition was 0.82% (inactive). For O=C(c1ccccc1)c1ccc2nc(N3CCCCC3)c3nncn3c2c1, the inhibition was 6.66% (inactive). With CN1CCN(C(=O)N2c3ccccc3CCc3ccccc32)CC1 the inhibition was 0.29% (inactive). With CC(=NNC(=S)N1CCCCCC1)c1ccccn1 the inhibition was 63.6% (active). With CC1CCCN(CC(O)COCc2ccccc2)C1 (centres undefined) the inhibition was 12.2% (inactive). With CC(C)OCC(O)CN1CCN(C(c2ccccc2)c2ccccc2)CC1 (centres undefined) the inhibition was 76.8% (active). In the case of Brc1c(CSc2nncc3ccccc23)nc2ccccn12, the inhibition is reported as 65% (active). With COC(C[C@@H](O)C[C@H](O)[C@H](C)OCc1ccccc1)OC the inhibition was 7.28% (inactive). For Cc1cccc(NC(=O)C2CCCN2S(=O)(=O)c2ccc(F)cc2)c1C (centres undefined), the inhibition was 10.9% (inactive). With COc1cccc(-n2cc3c(c2-c2ccccc2)c(=O)n(C)c(=O)n3C)c1 the inhibition was 1.34% (inactive). With COC(=O)c1sc(NC(=S)NC(=O)c2ccc(C)cc2)nc1C the inhibition was -41.9% (inactive). With Cn1c(N)c(C(=O)COC(=O)/C=C/c2ccc(OC(F)F)cc2)c(=O)n(C)c1=O the inhibition was 5.01% (inactive). With c1ccc(C(=NNc2nc3ccccc3s2)c2ccccn2)cc1 the inhibition was 82.5% (active). In the case of Cc1cc(C)nc(N/N=C/c2c(CO)cnc(C)c2O)n1, the inhibition is reported as 0.23% (inactive). In the case of Cc1ccc(-c2cn3cc(C)ccc3n2)cc1, the inhibition is reported as 63.8% (active). For CCN1/C(=C/C(=S)Nc2ccccc2)Sc2ccccc21, the inhibition was 67.6% (active). With CCC(Cc1ccccc1)NC(=O)C1CCCCC1 (centres undefined) the inhibition was 63.1% (active).
